{
  "source": "paper PMC4552634",
  "about": "“A New Set of Chemical Starting Points with Plasmodium falciparum Transmission-Blocking Potential for Antimalarial Drug Discovery” (PLoS ONE, 2015)",
  "note": "About 3,200 (25%) of roughly 13,000 compounds showed an effect of 50% or more. This is one part of the list.",
  "data": [
    {"test_system": "P. falciparum stage V gametocytes", "set-up": "BacTiter-Glo ATP luminescence viability of purified stage V gametocytes in 384-well plates, per cent inhibition versus DMSO", "conditions": "48 h, 5 µM; inhibitor", "units": {"% Inhibition": "%"}, "values": [
      {"smiles": "Nc1ncc(-c2ccc(F)cc2)c2ccc(-c3cccc(F)c3)cc12", "note": "[TCMDC-134502]", "% Inhibition": -15.75},
      {"smiles": "NCc1ccc(CNCc2cccc(-c3cccc(-c4nc5ccccc5[nH]4)c3)c2)cc1", "note": "[TCMDC-132817]", "% Inhibition": 74.49},
      {"smiles": "O=C1CCCN1CCCNCc1ccc(-c2ccc(-c3nc4ccc(F)cc4[nH]3)s2)cc1", "note": "[TCMDC-132756]", "% Inhibition": -11.94},
      {"smiles": "CCc1c(CCNCCCCCCNCCc2ccc(Br)cc2)ccc(O)c1O", "note": "[TCMDC-132044]", "% Inhibition": 115.9},
      {"smiles": "Oc1ccc(CCNc2nc(NCc3ccccc3-c3cccc(Cl)c3)nc(N3CCNCC3)n2)cc1", "note": "[TCMDC-133784]", "% Inhibition": -2.358},
      {"smiles": "O=c1ccccn1CCCC1CCCCN1", "note": "(stereo not drawn) [TCMDC-140731]", "% Inhibition": 9.489},
      {"smiles": "CC(C)(C)c1cc(C(=O)N2CCC(c3ccccn3)CC2)n(Cc2ccccc2)n1", "note": "[TCMDC-133770]", "% Inhibition": -53.32},
      {"smiles": "CCCCC1=CC2C(=O)C(C(=O)OC)=CN=C2C=C1OCc1ccccc1", "note": "(stereo not shown) [TCMDC-137492]", "% Inhibition": 62.56},
      {"smiles": "CC(C)N1CCN(C(CN2CCN(CCCOc3ccc(-c4ccccc4)cc3)CC2)c2ccc(F)cc2)CC1", "note": "(stereo not drawn) [TCMDC-135497]", "% Inhibition": 69.79},
      {"smiles": "CCOc1ccc(Br)cc1/C=C/C(=O)Nc1ccc2c(c1)C1CCC2N1C", "note": "(stereo not shown) [TCMDC-134191]", "% Inhibition": -33.77},
      {"smiles": "CS(=O)(=O)Nc1ccc2[nH]cc(C3CCN(CC4CCN(C(=O)/C=C/c5ccc(Cl)c(Cl)c5)CC4)CC3)c2c1", "note": "[TCMDC-139813]", "% Inhibition": 20.88},
      {"smiles": "Cl.Nc1nc(Nc2cccc(O)c2)nc2ccccc12", "note": "[TCMDC-124459]", "% Inhibition": 5.684},
      {"smiles": "COc1cccc(-c2ccc(C(=O)NC3CCN(Cc4ccc(N(C)C)cc4)CC3)s2)c1", "note": "[TCMDC-134330]", "% Inhibition": 105},
      {"smiles": "O=C(O)C(F)(F)F.c1ccc2[nH]c(-c3ccc(-c4ccc(CN5CCN(c6ccncc6)CC5)cc4)cc3)nc2c1", "note": "[TCMDC-133830]", "% Inhibition": 15.5},
      {"smiles": "CCOC(=O)N[C@@H]1CN[C@@H](C#Cc2cc3c(Nc4ccc(OCc5cccc(F)c5)c(Cl)c4)ncnc3s2)C1", "note": "[TCMDC-135402]", "% Inhibition": -37.93},
      {"smiles": "Cc1cc(-c2ccc(NC(=O)N3CCc4cc(Cl)c(N5CCN(C)CC5)cc43)cc2)ccc1C#N", "note": "[TCMDC-139292]", "% Inhibition": 55.12},
      {"smiles": "COc1cccc(OC)c1OCCCOc1c(C)nc(N)nc1N", "note": "[TCMDC-131352]", "% Inhibition": 5.526},
      {"smiles": "O=C(Nc1cc(Cl)cc(Cl)c1)c1cc(Cl)c(=O)n(Cc2cccc(Cl)c2)c1", "note": "[TCMDC-123809]", "% Inhibition": -55.71},
      {"smiles": "Cc1cc(C)c(C)c(S(=O)(=O)N2CCCCC(c3ccc(F)c(F)c3)=N2)c1C", "note": "[TCMDC-135419]", "% Inhibition": -64.55}
    ]}
  ]
}
